# Assay results published in article PMC5540273 (PLoS ONE, 2017).
# Legend:
# Details in all cases: concentration: 1 μM, replicates: in singlicate; n = 1
# CTK = tested on: T1, CTK
# T1 construct: gene MATK
# DAPK1 = tested on: DAPK1
# DAPK2 = tested on: DAPK2
# DAPK3 = tested on: DAPK3
# DCAMKL1 = tested on: T2, DCAMKL1
# T2 construct: gene DCLK1
# DCAMKL2 = tested on: T3, DCAMKL2
# T3 construct: gene DCLK2
# DCAMKL3 = tested on: T4, DCAMKL3
# T4 construct: gene DCLK3
# DDR1 = tested on: DDR1
# DDR2 = tested on: DDR2
# DLK = tested on: T5, DLK
# T5 construct: gene MAP3K12
# DMPK2 = tested on: T6, DMPK2
# T6 construct: gene CDC42BPG
# DMPK = tested on: DMPK
# DRAK1 = tested on: T7, DRAK1
# T7 construct: gene STK17A
# DRAK2 = tested on: T8, DRAK2
# T8 construct: gene STK17B
# DYRK1A = tested on: DYRK1A
# DYRK1B = tested on: DYRK1B
# DYRK2 = tested on: DYRK2
# EGFR = tested on: EGFR
# EIF2AK1 = tested on: EIF2AK1
# EPHA1 = tested on: EPHA1
# 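Further: KINOMEscan kinase panel screen.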
Structure (SMILES),%Inh (CTK),%Inh (DAPK1),%Inh (DAPK2),%Inh (DAPK3),%Inh (DCAMKL1),%Inh (DCAMKL2),%Inh (DCAMKL3),%Inh (DDR1),%Inh (DDR2),%Inh (DLK),%Inh (DMPK2),%Inh (DMPK),%Inh (DRAK1),%Inh (DRAK2),%Inh (DYRK1A),%Inh (DYRK1B),%Inh (DYRK2),%Inh (EGFR),%Inh (EIF2AK1),%Inh (EPHA1)
CCCCc1nn2ncccc2c1-c1ccnc(NC2CC2)n1 [GW684374],0%,20%,0%,12%,0%,0%,0%,67%,23%,35%,0%,0%,0%,0%,12%,3%,6%,26%,0%,11%
COc1cccc(NC(=O)Nc2ccc(C)c(-c3ccc(C(=O)Nc4ccncc4)cc3)c2)c1 [GSK1398474],0%,28%,8%,0%,1%,7%,0%,94.2%,36%,6%,5%,0%,0%,9%,9%,43%,22%,17%,7%,20%
O=C1NC(=O)C(c2ccc(Cl)cc2)=C1Nc1ccc(O)cc1 [SB-340867],0%,0%,0%,0%,0%,0%,0%,0%,0%,0%,0%,0%,0%,0%,1%,0%,0%,5%,0%,16%
c1ccc(-c2ccnc3[nH]ccc23)cc1 [SB-693578],0%,0%,0%,19%,16%,0%,0%,23%,26%,37%,0%,0%,8%,0%,34%,0%,19%,17%,6%,25%
CC(=O)c1cccc(NC(=O)NC2CCN(c3ccnc(Nc4ccc(F)cc4)n3)C2)c1 (stereo not drawn) [GSK1379710],0%,15%,2%,26%,6%,11%,14%,20%,7%,29%,6%,0%,6%,0%,0%,27%,17%,18%,0%,7%
COC(=O)C(NC(=O)NC1CCN(c2ccnc(Nc3ccc(F)cc3)n2)C1)c1ccccc1 (stereo not drawn) [GSK1379712],0%,15%,0%,25%,17%,12%,0%,0%,39%,0%,1%,0%,2%,0%,0%,17%,13%,23%,0%,10%
Cc1c(Cn2c(C)c(C)n3c(=O)cc(N4CCOCC4)nc23)cccc1C(F)(F)F [GSK2328680],0%,0%,0%,3%,0%,21%,5%,0%,11%,14%,0%,0%,7%,0%,4%,2%,6%,11%,0%,20%
Cc1ccc(-c2nc(Nc3ccncc3)c3ccccc3n2)s1 [GSK189015],8%,11%,0%,10%,17%,30%,15%,61%,2%,0%,13%,0%,5%,0%,28%,3%,27%,25%,0%,16%
CNC(=O)c1ccc(C)c(-n2c(C)cc(OCc3ccc(F)cc3F)c(Br)c2=O)c1,0%,0%,0%,0%,0%,0%,0%,0%,0%,0%,0%,0%,1%,0%,0%,56%,0%,0%,0%,5%
